# Measured values: ChEMBL document CHEMBL3988442, “University of Dundee, Small-Polar-MMV Screening Library” (2021)
# Target: T1, Tyrosyl-tRNA synthetase, putative (Trypanosoma cruzi (strain CL Brener)) (UniProt Q4DSP6)
# T1 sequence (whole entry): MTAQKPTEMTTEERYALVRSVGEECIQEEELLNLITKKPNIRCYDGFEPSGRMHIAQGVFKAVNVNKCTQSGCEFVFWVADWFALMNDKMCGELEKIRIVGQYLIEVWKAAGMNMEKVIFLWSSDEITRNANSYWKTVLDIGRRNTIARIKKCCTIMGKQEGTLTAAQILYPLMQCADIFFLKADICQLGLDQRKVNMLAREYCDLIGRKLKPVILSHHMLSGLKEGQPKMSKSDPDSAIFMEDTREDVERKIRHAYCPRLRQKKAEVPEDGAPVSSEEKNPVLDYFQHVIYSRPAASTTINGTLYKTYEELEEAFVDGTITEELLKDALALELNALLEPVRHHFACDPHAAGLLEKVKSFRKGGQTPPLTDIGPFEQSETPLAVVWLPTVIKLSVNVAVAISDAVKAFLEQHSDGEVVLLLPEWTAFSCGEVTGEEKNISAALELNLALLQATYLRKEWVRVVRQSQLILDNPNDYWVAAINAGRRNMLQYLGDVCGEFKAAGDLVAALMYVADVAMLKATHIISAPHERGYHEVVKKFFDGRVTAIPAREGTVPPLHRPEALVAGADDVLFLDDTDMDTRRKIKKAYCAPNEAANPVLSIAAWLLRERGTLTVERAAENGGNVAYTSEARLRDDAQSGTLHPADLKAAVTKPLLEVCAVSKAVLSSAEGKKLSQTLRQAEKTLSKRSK
# Assay: Trypanosoma cruzi tyrosyl tRNA synthetase (TcYRS) _High Tyrosine SOP; also: in the data most compounds retested in dose-response had high values
# Assay type: functional
# Parameters: scale not given: direction of the effect not stated beside the values
# Settings: 30 µM
row,SMILES,Percent Effect
1,CC(C)c1nc(C2CCCN2CC(=O)Nc2ccc(Cl)cn2)no1 (stereo not drawn),5.79%
2,CCN(CC1CCOC1)C(=O)Nc1ccc(-n2cncn2)nc1 (stereo not drawn),4.31%
3,O=C(NCc1nn(-c2ccccc2)c2c1CCC2)NC1CC1,1.44%
4,CC1CN(CC2CCCCC2)CCN1c1ccc2nncn2n1 (stereo not drawn),5.26%
5,O=C1C(NCc2nnc3n2CCCC3)CCCN1c1cccc(F)c1 (stereo not drawn),10.1%
6,O=C(Cc1cccnc1)N1CCC(OCc2ccccc2)CC1,6.92%
7,CCn1ccnc1CN1CCC(N(C)Cc2ncc(C)o2)C1 (stereo not drawn),10%
8,NC(=O)c1cc(C2CCCN(CCCOc3ccccc3)C2)n[nH]1 (stereo not drawn),1.44%
9,CC(NC(=O)N(C)CCCOc1ccc(F)cc1)c1nncn1C (stereo not drawn),4.74%
10,CN(Cc1noc(C2CC2)n1)C1CCN(Cc2nnc(C3CC3)o2)C1 (stereo not drawn),6.86%
11,CN(Cc1ccc(F)cc1)[C@@H]1CN(C(=O)c2cccs2)C[C@H]1O,5.29%
12,CCn1ncc(Br)c1CN(C)S(=O)(=O)c1ccc(C)cc1,4.23%
13,Cc1cccc(C(=O)N2CCCCC2c2ccc(CN(C)C)cc2)n1 (stereo not drawn),9.04%
14,Cc1cccc(CN2CCc3nnc(CN4CCCC4=O)n3CC2)n1,4.83%
15,CC(C)c1nccn1-c1cccc(C2CCCN(C3CCCC3)C2)n1 (stereo not drawn),6.35%
16,Cc1ccc2cc(C(=O)NCCn3nc4ccccn4c3=O)[nH]c2c1,-1.44%
17,Cc1csc(Nc2nccnc2C2CCCN2C(=O)C(C)C)n1 (stereo not drawn),2.12%
18,CC(C)(C)c1cn2nc(N3CCCC3Cn3cncn3)sc2n1 (stereo not drawn),3.35%
19,CCNC(=O)c1ccc(CNCc2c(C)nn(C)c2N(C)C)cc1,4.74%
20,CN(C)c1cc(C(=O)N2CCN(S(C)(=O)=O)CC2)ccn1,4.31%

row,SMILES,Percent Effect
1,Cn1ccnc1CN1CCN(Cc2noc(-c3ccccc3)n2)CC1,3.68%
2,COCC(C)N(C)C(=O)c1nc(S(C)(=O)=O)n2ccccc12 (stereo not drawn),5.26%
3,CS(=O)(=O)NCC1CCCN(C(=O)COc2ccc(F)cc2)C1 (stereo not drawn),4.31%
4,CCN(Cc1cccc2c1OCO2)C(=O)C(C)c1cccnc1 (stereo not drawn),3.92%
5,Cc1nc(CN2CCC(N(C)Cc3noc(C4CC4)n3)C2)oc1C (stereo not drawn),12.8%
6,COC(=O)CC(c1cnn(C)c1)c1oc(C)cc(=O)c1O (stereo not drawn),0.532%
7,Cc1cnn(CC2CCCN2C(=O)c2ccc(OC(C)C)nc2)c1 (stereo not drawn),-3.35%
8,CN1[C@H](CN2CCCC2)C[C@@H]2CN(C(=O)Cc3cccs3)CC[C@@H]21,7.73%
9,CC(C)CN1CCC2(CCN(C(=O)c3ccc(F)cc3)CC2)C1=O,11.6%
10,CC(=O)N1N=C(c2ccccc2)OC1C(=O)NCCC1=CCCCC1 (stereo not drawn),-1.06%
11,CCC1CN(C(=O)c2ccc(Cl)cc2O)CCN1C(C)C (stereo not drawn),4.79%
12,Cn1cc(-c2nc(CN3CCc4c(ncn4C4CC4)C3)cs2)cn1,0.98%
13,O=C(NCCn1nc2ccccn2c1=O)c1cccc2[nH]ncc12,4.31%
14,COc1ncccc1CNC(=O)NCCNC(=O)c1ccco1,4.74%
15,Cc1cnn(CCNCc2nnc(C3CC3)o2)c1,6.86%
16,COc1ccc(S(N)(=O)=O)cc1C(=O)N(C)Cc1cc(C)on1,1.44%
17,O=S(=O)(CCCN1CCCC1Cn1cncn1)c1ccccc1 (stereo not drawn),9.8%
18,O=C(NCC(=O)N1CCc2ccccc2C1)c1ccoc1,3.92%
19,CC(=O)N1[C@H](CN(C)C)C[C@@H]2CN(C(=O)c3cccc(F)c3)CC[C@@H]21,3.87%

# Target: T1, Tyrosyl-tRNA synthetase, putative (Trypanosoma cruzi (strain CL Brener))
# Assay: Trypanosoma cruzi tyrosyl tRNA synthetase (TcYRS) SOP
# Assay type: functional
# Parameters: scale not given: direction of the effect not stated beside the values
# Settings: 30 µM
row,SMILES,Percent Effect
1,CC(C)c1nc(C2CCCN2CC(=O)Nc2ccc(Cl)cn2)no1 (stereo not drawn),10.3%
2,CCN(CC1CCOC1)C(=O)Nc1ccc(-n2cncn2)nc1 (stereo not drawn),10.8%
3,O=C(NCc1nn(-c2ccccc2)c2c1CCC2)NC1CC1,8.43%
4,CC1CN(CC2CCCCC2)CCN1c1ccc2nncn2n1 (stereo not drawn),8.43%
5,O=C1C(NCc2nnc3n2CCCC3)CCCN1c1cccc(F)c1 (stereo not drawn),13.2%
6,O=C(Cc1cccnc1)N1CCC(OCc2ccccc2)CC1,19.5%
7,CCn1ccnc1CN1CCC(N(C)Cc2ncc(C)o2)C1 (stereo not drawn),17.9%
8,NC(=O)c1cc(C2CCCN(CCCOc3ccccc3)C2)n[nH]1 (stereo not drawn),-1.21%
9,CC(NC(=O)N(C)CCCOc1ccc(F)cc1)c1nncn1C (stereo not drawn),10.3%
10,CN(Cc1noc(C2CC2)n1)C1CCN(Cc2nnc(C3CC3)o2)C1 (stereo not drawn),16.5%
11,CN(Cc1ccc(F)cc1)[C@@H]1CN(C(=O)c2cccs2)C[C@H]1O,20%
12,CCn1ncc(Br)c1CN(C)S(=O)(=O)c1ccc(C)cc1,10%
13,Cc1cccc(C(=O)N2CCCCC2c2ccc(CN(C)C)cc2)n1 (stereo not drawn),14.6%
14,Cc1cccc(CN2CCc3nnc(CN4CCCC4=O)n3CC2)n1,10%
15,CC(C)c1nccn1-c1cccc(C2CCCN(C3CCCC3)C2)n1 (stereo not drawn),17.5%
16,Cc1ccc2cc(C(=O)NCCn3nc4ccccn4c3=O)[nH]c2c1,1.21%
17,Cc1csc(Nc2nccnc2C2CCCN2C(=O)C(C)C)n1 (stereo not drawn),10%
18,CC(C)(C)c1cn2nc(N3CCCC3Cn3cncn3)sc2n1 (stereo not drawn),20.5%
19,CCNC(=O)c1ccc(CNCc2c(C)nn(C)c2N(C)C)cc1,12.8%
20,CN(C)c1cc(C(=O)N2CCN(S(C)(=O)=O)CC2)ccn1,8.43%

row,SMILES,Percent Effect
1,Cn1ccnc1CN1CCN(Cc2noc(-c3ccccc3)n2)CC1,7.69%
2,COCC(C)N(C)C(=O)c1nc(S(C)(=O)=O)n2ccccc12 (stereo not drawn),8.43%
3,CS(=O)(=O)NCC1CCCN(C(=O)COc2ccc(F)cc2)C1 (stereo not drawn),-146%
4,CCN(Cc1cccc2c1OCO2)C(=O)C(C)c1cccnc1 (stereo not drawn),11.8%
5,Cc1nc(CN2CCC(N(C)Cc3noc(C4CC4)n3)C2)oc1C (stereo not drawn),28.2%
6,COC(=O)CC(c1cnn(C)c1)c1oc(C)cc(=O)c1O (stereo not drawn),0%
7,Cc1cnn(CC2CCCN2C(=O)c2ccc(OC(C)C)nc2)c1 (stereo not drawn),1.21%
8,CN1[C@H](CN2CCCC2)C[C@@H]2CN(C(=O)Cc3cccs3)CC[C@@H]21,2.5%
9,CC(C)CN1CCC2(CCN(C(=O)c3ccc(F)cc3)CC2)C1=O,22.5%
10,CC(=O)N1N=C(c2ccccc2)OC1C(=O)NCCC1=CCCCC1 (stereo not drawn),5%
11,CCC1CN(C(=O)c2ccc(Cl)cc2O)CCN1C(C)C (stereo not drawn),9.76%
12,Cn1cc(-c2nc(CN3CCc4c(ncn4C4CC4)C3)cs2)cn1,4.71%
13,O=C(NCCn1nc2ccccn2c1=O)c1cccc2[nH]ncc12,22.9%
14,COc1ncccc1CNC(=O)NCCNC(=O)c1ccco1,12.8%
15,Cc1cnn(CCNCc2nnc(C3CC3)o2)c1,28.2%
16,COc1ccc(S(N)(=O)=O)cc1C(=O)N(C)Cc1cc(C)on1,18.1%
17,O=S(=O)(CCCN1CCCC1Cn1cncn1)c1ccccc1 (stereo not drawn),21.2%
18,O=C(NCC(=O)N1CCc2ccccc2C1)c1ccoc1,9.41%
19,CC(=O)N1[C@H](CN(C)C)C[C@@H]2CN(C(=O)c3cccc(F)c3)CC[C@@H]21,0%
